Assay outcomes from PubChem.
A selection: hits, their analogues and other compounds. The true share with any hit is near 2%.
PKM2 activator – qHTS Assay for Activators of Human Muscle isoform 2 Pyruvate Kinase. Potency, µM (titrated, usually from 57.5 µM), for the others: top-dose activation, hits mostly activators. Pyruvate kinase PKM (Homo sapiens), P14618. AID 1631, 2009. purified PKM2, Kinase-Glo ATP luminescence, activation; response scale: 0% is enzyme alone, no compound. hit rate 0.34% among 260,000; also: potency is read from the fitted curve at half-maximal effect; % is scaled to controls: 0 for no effect and ±100 for the full control effect; nearly all actives have a fitted effect of over 55% in size
Target sequence (P14618 whole entry, looked up, canonical isoform): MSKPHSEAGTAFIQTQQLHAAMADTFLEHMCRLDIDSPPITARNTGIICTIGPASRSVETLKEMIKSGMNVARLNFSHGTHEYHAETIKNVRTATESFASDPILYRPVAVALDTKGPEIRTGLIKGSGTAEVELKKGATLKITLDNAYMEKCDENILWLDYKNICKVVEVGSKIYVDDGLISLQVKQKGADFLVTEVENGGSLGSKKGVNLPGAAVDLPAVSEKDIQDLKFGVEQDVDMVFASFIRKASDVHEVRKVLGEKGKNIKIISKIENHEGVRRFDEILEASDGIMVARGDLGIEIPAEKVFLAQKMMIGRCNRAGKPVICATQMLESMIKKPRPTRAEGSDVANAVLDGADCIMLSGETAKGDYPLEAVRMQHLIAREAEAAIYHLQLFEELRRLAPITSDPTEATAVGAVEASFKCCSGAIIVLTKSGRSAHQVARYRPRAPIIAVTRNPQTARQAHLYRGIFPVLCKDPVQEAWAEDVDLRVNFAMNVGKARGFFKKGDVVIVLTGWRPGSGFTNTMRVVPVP
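Purified hPK-M2 (>95% pure) converted ADP (0.1 mM final) to ATP with 0.5 mM PEP in 50 mM imidazole pH7.2, KCl, MgCl2, Tween 20, BSA; 1 h at room temperature. ATP detected by Kinase-Glo luminescence.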
IL2 activator – qHTS of IL-2 Activators | IL-2 activation reporter assay, cell-based qHTS; stimulated with anti-CD3/CD4/CD28 beads; in transgenic mouse T cells | activation, % (series mostly up to about 46 µM) | hit rate 0.065% among 360,000 | AID 652025, 2013; in the data active = activation above about 50%; inconclusive = mostly about 30% to 49%; also: 0% is about no effect
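Readout: EGFP and DsRed signals by fluorescent plate cytometry. Unstimulated transgenic mouse T cells received compound 60 min before antibody-bead stimulation, then incubated 18 h at 37 degrees C.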
NPSR antagonist – qHTS Assay for Antagonists of the Neuropeptide S Receptor: cAMP Signal Transduction. Q6W5P4. CHO-NPSR cells, cAMP TR-FRET, antagonist mode. Potency, µM (highest dose often 38.3 µM), inactives show at the highest dose activity change, negative = inhibition, usual class: inhibitors. hit rate 1% among 220,000. AID 1461, 2008; also: potency is read from the fitted curve at half-maximal effect; % is scaled to controls: 0 for no effect and ±100 for the full control effect; nearly all actives have a fitted effect of over 50% in size
ClpP mod – qHTS Assay for Activators of ClpP; Potency, µM (top dose mostly 57.5 µM), for inactives: at the top dose activity change, negative = active; ATP-dependent Clp protease proteolytic subunit (Bacillus subtilis (strain 168)), P80244; purified B. subtilis ClpP, FRET peptide cleavage, 20 min; hit rate 1.9% among 340,000; active = well fitted falling curve with a large enough effect; inconclusive = small, poorly fitted or top-dose-only effect; inactive = no such curve, though single readings can be large or run the other way; also: potency is read from the fitted curve at half-maximal effect; the source files actives as falling curves though it sought activators and does not explain the sign; nearly all actives have a fitted effect of over 65% in size
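ClpP 10 microg/mL final, pH 8 Tris/KCl buffer with BSA, glycerol, Tween-20; compound pinned in; FRET-FV substrate; RT 20 min; Ex320/Em430; ΔFRET vs ADEP 5.8 microM, DMSO, no enzyme.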
The depositor's hits bear a star; [ ] = dose if it differs, or a comment. Unless noted, calls follow the shape of the dose curve; as a rule, active = well fitted curve in the direction sought with a large enough effect; inconclusive = small, poorly fitted or top-dose-only effect, or another doubt; inactive = no such curve, though single readings can be large; an effect the other way counts as inactive or inconclusive.

What do the screens show for `COc1cc2ccccc2cc1C(=O)Nc1cc(C)ccn1`?
PKM2 activator: -2%; IL2 activator: -1; ClpP mod: 3%

Results for COc1ccccc1NC(=O)CN(Cc1ccco1)C(=O)c1ccc(N2CCCC2=O)cc1 ?
IL2 activator: 1; ClpP mod: 0%

Results for CCOC(=O)/C(=C\c1ccc(OC(F)F)cc1)C1=Nn2c(nnc2-c2ccc(Cl)cc2)SC1 ?
PKM2 activator: 5%; IL2 activator: -1; NPSR antagonist: 10µM*; ClpP mod: -1%

What do the screens show for `CCCN(C(=O)c1cc2c(s1)CCC2)c1c(N)n(Cc2ccccc2)c(=O)[nH]c1=O`?
PKM2 activator: 22µM*; IL2 activator: -2; NPSR antagonist: -2%[7.67 µM]; ClpP mod: -9%

Results for Cc1ccc(S(=O)(=O)NCCCCCC(=O)Nc2ccccc2)cc1 ?
PKM2 activator: 2%; IL2 activator: -1; NPSR antagonist: -2%; ClpP mod: 28µM*

Results for COC(=O)c1ccc(C(=O)OC)c(NC(=O)COC(=O)C2CCC(C(C)(C)C)CC2)c1 (stereo not drawn) ?
PKM2 activator: -1%; IL2 activator: -3; NPSR antagonist: -10%[46.1 µM]; ClpP mod: 28µM*

How did CCNC(=O)c1cc2c(=O)n3cccc(C)c3nc2n(Cc2ccc(C)cc2)c1=N do in these assays?
PKM2 activator: 1%; IL2 activator: 0; NPSR antagonist: -2%[46.1 µM]; ClpP mod: 4.5µM*

How did CCC1CCCN1Cn1cnc2c([nH]c3ccc(OC)cc32)c1=O (stereo not drawn) do in these assays?
PKM2 activator: 16%; IL2 activator: 3; NPSR antagonist: 3%[46.1 µM]; ClpP mod: 18µM*

Results for CCN(C(=O)CCS(=O)(=O)c1cc2[nH]c(=O)c(=O)[nH]c2cc1C)c1ccccc1 ?
ClpP mod: 32µM*

What do the screens show for `O=C1C2CCCCC2C(=O)N1c1ccc(S(=O)(=O)Nc2ncccn2)cc1` (stereo not drawn)?
PKM2 activator: 2%; IL2 activator: 2; ClpP mod: 16µM*

Results for COC(=O)c1c(NC(=O)C(=O)NCCCN2CCOCC2)sc2c1CC(C)(C)OC2 ?
PKM2 activator: 0%[0.46 µM]; IL2 activator: -1; ClpP mod: -3%

What do the screens show for `CC(C)CNC(=O)[C@H]1N2C(=O)c3ccccc3C2SC1(C)C` (stereo partly drawn)?
IL2 activator: -4; ClpP mod: 28µM*

Results for Cc1ccc(CNC(=O)[C@@H](NC(=O)C2CCN(C(=O)[C@@H]3CCCN3)CC2)C(C)C)cc1 ?
PKM2 activator: -1%; IL2 activator: 0; ClpP mod: 2%

Results for Cc1cccc(CCNC(=O)CCS(=O)(=O)c2cc3c(cc2Cl)NC(=O)CO3)c1 ?
IL2 activator: 0; ClpP mod: -2%

How did CCN1CCN(C(=O)c2cn(CCOC)c(=O)c3c2c2ccccc2n3C)CC1 do in these assays?
PKM2 activator: -1%; IL2 activator: -2; NPSR antagonist: -7%[46.1 µM]; ClpP mod: inconclusive

How did C=CCn1c(N)c(C(=O)NCc2ccco2)sc1=S do in these assays?
PKM2 activator: 8.9µM*; IL2 activator: -2; NPSR antagonist: -5%[46.1 µM]; ClpP mod: 1%

What do the screens show for `COc1cccc(CNC(=O)CCC(=O)N2CC(C)Oc3ccccc32)c1OC` (stereo not drawn)?
PKM2 activator: 3%; IL2 activator: -1; ClpP mod: 0%

Results for Cc1ccc2oc(-c3cccc(NC(=S)NC(=O)/C=C/c4ccco4)c3)nc2c1 ?
PKM2 activator: -5%; IL2 activator: 1; NPSR antagonist: 2.5µM*; ClpP mod: 5%

What do the screens show for `Cc1ccc(CN(Cc2cccnc2)C(=O)CN2C(=O)COc3ccccc32)o1`?
PKM2 activator: 28µM*; IL2 activator: 1; NPSR antagonist: 2%[7.67 µM]; ClpP mod: -2%

Results for COc1cc(/C=C(\C#N)C(=O)N2CCOCC2)ccc1OCc1ccccc1 ?
PKM2 activator: -3%; IL2 activator: 1; NPSR antagonist: -9%

What do the screens show for `Cc1cc(/C=N\NC(=O)COc2cccc3cccnc23)c(C)n1-c1ccccc1`?
PKM2 activator: 7%; IL2 activator: 0; NPSR antagonist: 7%; ClpP mod: -3%

Results for Cc1cccc(Oc2nc3ccccn3c(=O)c2/C=C(\C#N)C(=O)NC2CCS(=O)(=O)C2)c1 (stereo not drawn) ?
PKM2 activator: -1%; IL2 activator: 1; NPSR antagonist: -3%; ClpP mod: 25µM*

How did COc1cccc(-n2c(=O)c3cc(OC)c(OC)cc3n(CC(=O)Nc3cc(C)[nH]n3)c2=O)c1 do in these assays?
PKM2 activator: 0%; IL2 activator: -3; NPSR antagonist: 18%; ClpP mod: 28µM*

Results for CC1(c2ccc(O)cc2)NC(=O)N(c2ccccc2)N1 (stereo not drawn) ?
PKM2 activator: -7%; IL2 activator: -4; NPSR antagonist: 19%

Results for CN1CCCN(S(=O)(=O)c2ccc3ccccc3c2)CC1 ?
PKM2 activator: 20µM*; IL2 activator: -4

How did CS(=O)(=O)c1ncc(Cl)c(C(=O)Nc2ccc3ccccc3c2)n1 do in these assays?
PKM2 activator: inconclusive; IL2 activator: 0; NPSR antagonist: 10µM*

What do the screens show for `COc1ccc(NC(=O)CSc2n[nH]c(-c3ccncc3)n2)c([N+](=O)[O-])c1`?
PKM2 activator: 1%; IL2 activator: 1; ClpP mod: -3%

How did COC(=O)c1cc2c(C)nn(-c3ccccc3)c2s1 do in these assays?
PKM2 activator: -2%; IL2 activator: 0; NPSR antagonist: -19%[46.1 µM]; ClpP mod: 32µM*

What do the screens show for `Cc1noc(/C=C/N(C)C)c1S(=O)(=O)N1CCCC(C(=O)Nc2ccccc2F)C1` (stereo not drawn)?
IL2 activator: 1; ClpP mod: -3%

Results for CCOC(=O)[C@]12CCCC=C1N(CCC1=CCCCC1)C(=O)[C@H](CC(=O)NCc1cccs1)C2 ?
IL2 activator: 0; ClpP mod: 2%

Results for CC/C(=C\c1oc2cc3ccccc3cc2[n+]1CC)Nc1ccccc1 ?
PKM2 activator: 3%; IL2 activator: 1; NPSR antagonist: -53%

Results for CN(C)C1(CNC(=O)c2cccc(S(=O)(=O)Nc3ccc(Br)cc3)c2)CCCCC1 ?
IL2 activator: -1; ClpP mod: -2%

Results for c1ccc(-n2c(-c3ccco3)nnc2-c2ccco2)cc1 ?
PKM2 activator: -5%; IL2 activator: 0; NPSR antagonist: -16%[46.1 µM]; ClpP mod: 14µM*

What do the screens show for `CC(=O)c1cccc(NC(=S)NC(=O)c2ccc(Cl)cc2)c1`?
PKM2 activator: -5%; IL2 activator: -1; NPSR antagonist: 0%; ClpP mod: -2%

How did CN(CCOc1ccc(Cl)cc1)C(=O)c1cc(-c2ccco2)nc2ccccc12 do in these assays?
IL2 activator: -5; ClpP mod: 28µM*

Results for O=C1CC2(CCN(C(=O)c3ccc(Br)cc3)CC2)Oc2ccccc21 ?
IL2 activator: -3; ClpP mod: 32µM*
